# Only a selection was taken, and the strongest signals are over-represented in it overall.
# B1: GALT1 115 D492A (Arabidopsis thaliana), Q8L7F9 (protein)
# chain: DPMRGSHHHHHHGMASMTGGQQMGRDLYDDDDKSRLQKPYITAAASVVVTPNTTLPMEWLRITLPDFMKEARNTQEAISGDDIAVVSGLFVEQNVSKEEREPLLTWNRLESLVDNAQSLVNGVDAIKEAGIVWESLVSAVEAKKLVDVNENQTRKGKEELCPQFLSKMNATEADGSSLKLQIPCGLTQGSSITVIGIPDGLVGSFRIDLTGQPLPGEPDPPIIVHYNVRLLGDKSTEDPVIVQNSWTASQDWGAEERCPKFDPDMNKKVDDLDECNKMVGGEINRTSSTSLQSNTSRGVPVAREASKHEKYFPFKQGFLSVATLRVGTEGMQMTVDGKHITSFAFRDTLEPWLVSEIRITGDFRLISILASGLPTSEESEHVVDLEALKSPTLSPLRPLDLVIGVFSTANNFKRRMAVRRTWMQYDDVRSGRVAVRFFVGLHKSPLVNLELWNEARTYGDVQLMPFVDYYSLISWKTLAICIFGTEVDSAKFIMKTDDAAFVRVDEVLLSLSMTNNTRGLIYGLINSDSQPIRNPDSKWYISYEEWPEEKYPPWAHGPGYIVSRDIAESVGKLFKEGNLKMFKLEDVAMGIWIAELTKHGLEPHYENDGRIISDGCKDGYVVAHYQSPAEMTCLWRKYQETKRSLCCREW
# Key:
# Assay in all cases: glycan array binding signal (z-score within array); higher = stronger binding
# Settings in all cases: glycan notation: IUPAC condensed, linker removed
# [1] = target: Fuc(a1-2)Gal(b1-3)GalNAc(b1-3)Gal
# Procedure, shortened: (§1)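 Glycan array data came from 3228 arrays in the Consortium for Functional Glycomics database, and only arrays with an available protein sequence were kept. Glycan names were put into IUPAC-condensed notation, and columns mapping to the same glycan were averaged. The binding signal is a within-array Z-score, averaged across arrays of one protein sequence run at different concentrations or buffers and across linkers. A negative Z-score can be read as non-binding.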
# [2] = target: Fuc(a1-2)Gal(b1-4)GlcNAc(b1-3)Gal(b1-4)GlcNAc(b1-3)Gal(b1-4)GlcNAc
# Procedure, shortened: as §1
# [3] = target: Fuc(a1-2)Gal(b1-4)[Fuc(a1-3)]GlcNAc
# Procedure, shortened: as §1
# [4] = target: Fuc(a1-2)Gal(b1-4)[Fuc(a1-3)]GlcNAc(b1-3)Gal(b1-4)[Fuc(a1-3)]GlcNAc
# Procedure, shortened: as §1
# [5] = target: Fuc(a1-2)[Gal(a1-3)]Gal(b1-3)GlcNAc
# Procedure, shortened: as §1
# [6] = target: Fuc(a1-3)[Gal(b1-4)]GlcNAc(b1-2)Man(a1-3)[Fuc(a1-3)[Gal(b1-4)]GlcNAc(b1-2)Man(a1-6)]Man(b1-4)GlcNAc(b1-4)GlcNAc
# Procedure, shortened: as §1
# [7] = target: Fuc(a1-3)[Neu5Ac(a2-3)]Gal(b1-4)GlcNAc(b1-3)GalNAc
# Procedure, shortened: as §1
# [8] = target: Gal(b1-3)GalNAc(a1-3)[Fuc(a1-2)]Gal(b1-4)GlcNAc
# Procedure, shortened: as §1
# [9] = target: Gal(b1-3)[Fuc(a1-4)]GlcNAc(b1-2)Man(a1-3)[Gal(b1-3)[Fuc(a1-4)]GlcNAc(b1-2)Man(a1-6)]Man(b1-4)GlcNAc(b1-4)[Fuc(a1-6)]GlcNAc
# Procedure, shortened: as §1
# [10] = target: Gal(b1-4)GlcNAc(b1-3)GalNAc
# Procedure, shortened: as §1
# [11] = target: Gal(b1-4)GlcNAc(b1-6)GalNAc
# Procedure, shortened: as §1
# [12] = target: Gal3S(b1-3)[Fuc(a1-4)]GlcNAc
# Procedure, shortened: as §1
# Gal3S(b1-4)GlcNAc = target: Gal3S(b1-4)GlcNAc
# Procedure, shortened: as §1
# [13] = target: GlcNAc(a1-4)Gal(b1-4)GlcNAc(b1-3)Gal(b1-4)[Fuc(a1-3)]GlcNAc(b1-3)Gal(b1-4)[Fuc(a1-3)]GlcNAc
# Procedure, shortened: as §1
# [14] = target: GlcNAc(b1-2)Man(a1-3)[GlcNAc(b1-2)Man(a1-6)]Man(b1-4)GlcNAc(b1-4)[Fuc(a1-6)]GlcNAc
# Procedure, shortened: as §1
# [15] = target: GlcNAc(b1-3)Gal(b1-3)GalNAc
# Procedure, shortened: as §1
# [16] = target: Man(a1-2)Man(a1-2)Man(a1-3)Man
# Procedure, shortened: as §1
# Man(a1-3)[Man(a1-6)]Man = target: Man(a1-3)[Man(a1-6)]Man
# Procedure, shortened: as §1
# [17] = target: Man(a1-3)[Man(a1-6)]Man(a1-6)[Man(a1-2)Man(a1-3)]Man(b1-4)GlcNAc(b1-4)GlcNAc
# Procedure, shortened: as §1
# [18] = target: Neu5Ac(a2-3)Gal(b1-3)GalNAc(b1-4)[Neu5Ac(a2-3)]Gal(b1-4)Glc
# Procedure, shortened: as §1
# [19] = target: Neu5Ac(a2-3)Gal(b1-4)GlcNAc(b1-3)GalNAc
# Procedure, shortened: as §1
# [20] = target: Neu5Ac(a2-3)Gal(b1-4)[Fuc(a1-3)]GlcNAc(b1-3)Gal(b1-4)GlcNAc
# Procedure, shortened: as §1
# [21] = target: Neu5Ac(a2-3)Gal(b1-4)[Fuc(a1-3)]GlcNAc6S
# Procedure, shortened: as §1
# [22] = target: Neu5Ac(a2-6)Gal(b1-4)GlcNAc(b1-2)Man(a1-3)[Neu5Ac(a2-6)Gal(b1-4)GlcNAc(b1-2)Man(a1-6)]Man(b1-4)GlcNAc(b1-4)GlcNAc
# Procedure, shortened: as §1
# [23] = target: Neu5Ac(a2-6)Gal(b1-4)GlcNAc(b1-2)Man(a1-6)[Gal(b1-4)GlcNAc(b1-2)Man(a1-3)]Man(b1-4)GlcNAc(b1-4)GlcNAc
# Procedure, shortened: as §1
# [24] = target: Neu5Ac(a2-6)Gal(b1-4)GlcNAc(b1-2)Man(a1-6)[Man(a1-3)]Man(b1-4)GlcNAc(b1-4)GlcNAc
# Procedure, shortened: as §1
# [25] = target: Neu5Ac(a2-6)Gal(b1-4)GlcNAc6S
# Procedure, shortened: as §1
# Neu5Ac(a2-8)Neu5Ac = target: Neu5Ac(a2-8)Neu5Ac
# Procedure, shortened: as §1
# [26] = target: Neu5Ac(a2-8)Neu5Ac(a2-3)[GalNAc(b1-4)]Gal(b1-4)Glc
# Procedure, shortened: as §1
# [27] = target: Neu5Gc(b2-6)Gal(b1-4)GlcNAc
# Procedure, shortened: as §1
binder,measurement,setting,value
B1,glycan array binding signal (z-score),[1],1.79
same,glycan array binding signal (z-score),[2],6.73
same,glycan array binding signal (z-score),[3],8.05
same,glycan array binding signal (z-score),[4],-0.068
same,glycan array binding signal (z-score),[5],-0.352
same,glycan array binding signal (z-score),[6],-0.034
same,glycan array binding signal (z-score),[7],-0.012
same,glycan array binding signal (z-score),[8],0.06
same,glycan array binding signal (z-score),[9],-0.152
same,glycan array binding signal (z-score),[10],-0.374
same,glycan array binding signal (z-score),[11],-0.406
same,glycan array binding signal (z-score),[12],-0.223
same,glycan array binding signal (z-score),Gal3S(b1-4)GlcNAc,-0.298
same,glycan array binding signal (z-score),[13],2.05
same,glycan array binding signal (z-score),[14],2.9
same,glycan array binding signal (z-score),[15],1.5
same,glycan array binding signal (z-score),[16],0.15
same,glycan array binding signal (z-score),Man(a1-3)[Man(a1-6)]Man,-0.244
same,glycan array binding signal (z-score),[17],0.404
same,glycan array binding signal (z-score),[18],-0.335
same,glycan array binding signal (z-score),[19],-0.152
same,glycan array binding signal (z-score),[20],0.671
same,glycan array binding signal (z-score),[21],-0.172
same,glycan array binding signal (z-score),[22],0.357
same,glycan array binding signal (z-score),[23],-0.362
same,glycan array binding signal (z-score),[24],-0.139
same,glycan array binding signal (z-score),[25],0.087
same,glycan array binding signal (z-score),Neu5Ac(a2-8)Neu5Ac,-0.221
same,glycan array binding signal (z-score),[26],-0.078
same,glycan array binding signal (z-score),[27],0.041

# Source: the supplement of paper PMC8728848
